Settings in all cases: mRNA level, 48 h; actives raise or lower the signal
Read-out in assay [1]: Early growth response protein 1 (EGR1) transcription factor, EGR1 (gene 1958)
As to the kind of experiment: LTEA_HepaRG_EGR1: Life Technologies and Expression Analysis (LTEA) Assay for Early growth response protein 1 (EGR1) transcription factor using HepaRG (AID 2283490). In outline: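 Differentiated human HepaRG cells in serum-free induction medium were exposed in duplicate for 48 h to eight concentrations (top 100 uM, half-log steps) in 0.5% DMSO. EGR1 mRNA was quantified by qRT-PCR, normalized to ACTB, GAPDH and POLR2A, and fitted bidirectionally versus DMSO.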

Read-out in assay [2]: Ezrin (EZR), EZR (gene 7430)
As to the kind of experiment: LTEA_HepaRG_EZR: Life Technologies and Expression Analysis (LTEA) Assay for Ezrin (EZR) using HepaRG (AID 2283491). In outline: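 Gain or loss of EZR mRNA is scored relative to 0.5% DMSO in human HepaRG cultures treated 48 h with test chemicals in duplicate, eight half-log concentrations from 100 uM.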

Read-out in assay [3]: Cytochrome P450 3A7 (Homo sapiens) (UniProt P24462)
Put plainly: LTEA_HepaRG_CYP3A7: Life Technologies and Expression Analysis (LTEA) Assay for CYP3A7 using HepaRG (AID 2283492). The essentials:
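Cells were thawed, plated, cultured 48 h, then treated for a further 48 h with chemicals (eight-point half-log series from 100 uM, 0.5% DMSO). RNA was isolated and CYP3A7 expression quantified by qRT-PCR normalised to ACTB, GAPDH and POLR2A.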

Read-out in the next assay: CYP3A5 (gene 1577)
As to the kind of experiment: LTEA_HepaRG_CYP3A5: Life Technologies and Expression Analysis (LTEA) Assay for CYP3A5 using HepaRG (AID 2283493). The essentials: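 mRNA induction or loss of CYP3A5 assessed in HepaRG after 48 h dosing, 100 uM top concentration, duplicate wells; TaqMan qRT-PCR with ACTB, GAPDH, POLR2A normalization; 0.5% DMSO as negative control.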

Read-out in assay [4]: Fatty Acid-Binding Protein 1 (FABP1), FABP1 (gene 2168)
Put plainly: LTEA_HepaRG_FABP1: Life Technologies and Expression Analysis (LTEA) Assay for Fatty Acid-Binding Protein 1 (FABP1) using HepaRG (AID 2283494). In outline:
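Differentiated human HepaRG cells were exposed in duplicate for 48 h in serum-free induction medium to 8-point half-log concentration series topping at 100 uM in 0.5% DMSO. FABP1 mRNA measured by TaqMan qRT-PCR, normalized to ACTB/GAPDH/POLR2A; bidirectional fit versus DMSO.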

Read-out in assay [5]: Cytochrome P450 4A22 (Homo sapiens) (UniProt Q5TCH4)
Put plainly: LTEA_HepaRG_CYP4A22: Life Technologies and Expression Analysis (LTEA) Assay for Cytochrome P450 4A22 (CYP4A22) using HepaRG (AID 2283495). In outline:
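Cryopreserved HepaRG cells, plated and cultured 48 h, then switched to serum-free induction medium and treated 48 h (duplicates, up to 100 uM, half-log steps, 0.5% DMSO). Expression change of CYP4A22 was fitted bidirectionally against vehicle.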

Read-out in assay [6]: Glutathione S-Transferase (GSTA2), GSTA2 (gene 2939)
As to the kind of experiment: LTEA_HepaRG_GSTA2: Life Technologies and Expression Analysis (LTEA) Assay for Glutathione S-Transferase (GSTA2) using HepaRG (AID 2283497). In outline: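 Human HepaRG cells, plated 48 h, then exposed in serum-free induction medium for 48 h to eight half-log concentrations up to 100 uM in 0.5% DMSO, duplicate. GSTA2 mRNA by qRT-PCR, normalized to ACTB/GAPDH/POLR2A; bidirectional fit versus DMSO.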

Read-out in assay [7]: Glutamate-cysteine ligase catalytic (GCLC), GCLC (gene 2729)
Put plainly: LTEA_HepaRG_GCLC: Life Technologies and Expression Analysis (LTEA) Assay for Glutamate-cysteine ligase catalytic (GCLC) using HepaRG (AID 2283498). The essentials:
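Differentiated human HepaRG cells, plated 48 h then switched to serum-free induction medium, were exposed in duplicate for 48 h to 8 half-log concentrations topping at 100 uM in 0.5% DMSO. GCLC mRNA was quantified by qRT-PCR against ACTB, GAPDH and POLR2A.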

Read-out in assay [8]: growth arrest and DNA damage 45 (GADD45G), GADD45G (gene 10912)
As to the kind of experiment: LTEA_HepaRG_GADD45G: Life Technologies and Expression Analysis (LTEA) Assay for growth arrest and DNA damage 45 (GADD45G) using HepaRG (AID 2283499). In outline:
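Human hepatic HepaRG line treated 48 h with chemicals (eight concentrations, half-log steps from 100 uM); transcript induction or repression of GADD45G scored by qRT-PCR versus DMSO vehicle.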

Read-out in assay [9]: Glutamate-cysteine ligase regulatory (GCLM), GCLM (gene 2730)
Put plainly: LTEA_HepaRG_GCLM: Life Technologies and Expression Analysis (LTEA) Assay for Glutamate-cysteine ligase regulatory (GCLM) using HepaRG (AID 2283500). The essentials:
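Human liver HepaRG cultures receive test chemicals for 48 hours at up to 100 uM in 0.5% DMSO. GCLM expression is measured by qRT-PCR and analysed for increases or decreases against vehicle.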

Read-out in assay [10]: Glutathione S-transferase M3 (GSTM3), GSTM3 (gene 2947)
Put plainly: LTEA_HepaRG_GSTM3: Life Technologies and Expression Analysis (LTEA) Assay for Glutathione S-transferase M3 (GSTM3) using HepaRG (AID 2283501). In outline:
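Changes in GSTM3 expression, an oxidative-stress marker, were scored by bidirectional curve fitting against 0.5% DMSO vehicle. Human HepaRG cultures received chemicals for 48 h in duplicate, highest concentration 100 uM with half-log dilutions.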

Read-out in assay [11]: Heat shock 70 kDa protein 1 (HSPA1A), gene 3303
As to the kind of experiment: LTEA_HepaRG_HSPA1A: Life Technologies and Expression Analysis (LTEA) Assay for Heat shock 70 kDa protein 1 (HSPA1A) using HepaRG (AID 2283502). In outline: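 HSPA1A induction in human HepaRG liver cells is measured after 48 h of chemical treatment (100 uM maximum, 0.5% DMSO vehicle). Expression comes from qRT-PCR normalized to endogenous controls.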

Read-out in assay [12]: Hypoxia-inducible factor 1-alpha (Homo sapiens) (UniProt Q16665)
As to the kind of experiment: LTEA_HepaRG_HIF1A: Life Technologies and Expression Analysis (LTEA) Assay for Hypoxia-inducible factor 1 (HIF1A) Trancription factor using HepaRG (AID 2283503). The essentials: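 HepaRG, 48 h exposure, 8-pt half-log series from 100 uM, 0.5% DMSO vehicle, duplicates. Readout: HIF1A transcript by qRT-PCR (Fluidigm array), housekeeping-normalised. Bidirectional curve fit vs DMSO baseline.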

Read-out in assay [13]: 3-Hydroxy-3-Methylglutaryl-CoA Synthase 2 (HMGCS2), HMGCS2 (gene 3158)
As to the kind of experiment: LTEA_HepaRG_HMGCS2: Life Technologies and Expression Analysis (LTEA) Assay for 3-Hydroxy-3-Methylglutaryl-CoA Synthase 2 (HMGCS2) using HepaRG (AID 2283504). In outline: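 Expression of HMGCS2 in human HepaRG liver cells is measured by qRT-PCR 48 h after dosing (highest 100 uM, half-log series, 0.5% DMSO). Values come from bidirectional concentration-response fitting with DMSO as baseline.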

Read-out in assay [14]: Insulin Like Growth Factor 1 (IGF1), IGF1 (gene 3479)
As to the kind of experiment: LTEA_HepaRG_IGF1: Life Technologies and Expression Analysis (LTEA) Assay for Insulin Like Growth Factor 1 (IGF1) using HepaRG (AID 2283506). The essentials: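 Using human HepaRG liver cells, IGF1 transcript induction or suppression is measured 48 h after dosing across eight concentrations capped at 100 uM. Values derive from bidirectional concentration-response fitting with DMSO as baseline.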

Read-out in assay [15]: Intercellular Adhesion Molecule 1 (ICAM1), ICAM1 (gene 3383)
Put plainly: LTEA_HepaRG_ICAM1: Life Technologies and Expression Analysis (LTEA) Assay for Intercellular Adhesion Molecule 1 (ICAM1) using HepaRG (AID 2283507). The essentials:
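Gain or loss of transcript in HepaRG hepatic cells is quantified by qRT-PCR after 48 h chemical exposure (up to 100 uM, half-log steps), with DMSO as baseline.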

Read-out in assay [16]: Insulin-like growth factor-binding protein 1 (IGFBP1), IGFBP1 (gene 3484)
As to the kind of experiment: LTEA_HepaRG_IGFBP1: Life Technologies and Expression Analysis (LTEA) Assay for Insulin-like growth factor-binding protein 1 (IGFBP1) using HepaRG (AID 2283508). In outline:
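mRNA induction or loss was quantified by qRT-PCR after 48 h chemical exposure of human HepaRG cells, with 0.5% DMSO as vehicle and baseline. Concentration-response over eight points up to 100 uM.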

Read-out in assay [17]: Interleukin 6 (IL6), IL6 (gene 3569)
Put plainly: LTEA_HepaRG_IL6: Life Technologies and Expression Analysis (LTEA) Assay for Interleukin 6 (IL6) using HepaRG (AID 2283509). The essentials:
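Differentiated human HepaRG cells, plated 48 h then switched to serum-free induction medium, were exposed in duplicate for 48 h to eight half-log concentrations up to 100 uM in 0.5% DMSO. IL6 mRNA measured by qRT-PCR, normalized to ACTB/GAPDH/POLR2A.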

Read-out in assay [18]: Cytochrome P450 7A1 (Homo sapiens) (UniProt P22680)
Put plainly: LTEA_HepaRG_CYP7A1: Life Technologies and Expression Analysis (LTEA) Assay for Cytochrome P450 7A1 (CYP7A1) using HepaRG (AID 2283496). In outline: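 Gene expression endpoint in human HepaRG liver cells treated for 48 h with test chemicals (up to 100 uM, 0.5% DMSO). Values come from bidirectional concentration-response fitting versus DMSO.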

Read-out in the next assay: HGF (gene 3082)
As to the kind of experiment: LTEA_HepaRG_HGF: Life Technologies and Expression Analysis (LTEA) Assay for Hepatocyte Growth Facto (HGF) using HepaRG (AID 2283505). The essentials:
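Gain or loss of HGF mRNA in human HepaRG liver cells after 48 h chemical exposure; eight concentrations up to 100 uM with 0.5% DMSO vehicle, quantified by TaqMan qRT-PCR.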

Active and inactive are the calls of the source. How the source made its calls: active means hit-call score of the fitted dose curve at least 0.9, where 1 is the maximum; inactive means score below 0.9.

Cytochrome P450 3A7 (Homo sapiens), sequence (P24462 whole entry, looked up): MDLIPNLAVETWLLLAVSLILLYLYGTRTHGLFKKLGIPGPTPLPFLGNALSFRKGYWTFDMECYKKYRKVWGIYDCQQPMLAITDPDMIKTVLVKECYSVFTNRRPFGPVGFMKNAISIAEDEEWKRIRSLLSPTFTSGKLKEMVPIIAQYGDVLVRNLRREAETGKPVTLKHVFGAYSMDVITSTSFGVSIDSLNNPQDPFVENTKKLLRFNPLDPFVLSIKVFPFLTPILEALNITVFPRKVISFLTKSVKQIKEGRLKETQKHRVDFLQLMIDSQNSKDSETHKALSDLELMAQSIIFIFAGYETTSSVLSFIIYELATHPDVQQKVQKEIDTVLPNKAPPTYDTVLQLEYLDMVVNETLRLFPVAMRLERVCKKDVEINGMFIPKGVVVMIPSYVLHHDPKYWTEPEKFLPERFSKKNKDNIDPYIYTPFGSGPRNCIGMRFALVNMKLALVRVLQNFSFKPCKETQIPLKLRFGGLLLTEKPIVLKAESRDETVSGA
Hypoxia-inducible factor 1-alpha (Homo sapiens), sequence (Q16665 whole entry, looked up): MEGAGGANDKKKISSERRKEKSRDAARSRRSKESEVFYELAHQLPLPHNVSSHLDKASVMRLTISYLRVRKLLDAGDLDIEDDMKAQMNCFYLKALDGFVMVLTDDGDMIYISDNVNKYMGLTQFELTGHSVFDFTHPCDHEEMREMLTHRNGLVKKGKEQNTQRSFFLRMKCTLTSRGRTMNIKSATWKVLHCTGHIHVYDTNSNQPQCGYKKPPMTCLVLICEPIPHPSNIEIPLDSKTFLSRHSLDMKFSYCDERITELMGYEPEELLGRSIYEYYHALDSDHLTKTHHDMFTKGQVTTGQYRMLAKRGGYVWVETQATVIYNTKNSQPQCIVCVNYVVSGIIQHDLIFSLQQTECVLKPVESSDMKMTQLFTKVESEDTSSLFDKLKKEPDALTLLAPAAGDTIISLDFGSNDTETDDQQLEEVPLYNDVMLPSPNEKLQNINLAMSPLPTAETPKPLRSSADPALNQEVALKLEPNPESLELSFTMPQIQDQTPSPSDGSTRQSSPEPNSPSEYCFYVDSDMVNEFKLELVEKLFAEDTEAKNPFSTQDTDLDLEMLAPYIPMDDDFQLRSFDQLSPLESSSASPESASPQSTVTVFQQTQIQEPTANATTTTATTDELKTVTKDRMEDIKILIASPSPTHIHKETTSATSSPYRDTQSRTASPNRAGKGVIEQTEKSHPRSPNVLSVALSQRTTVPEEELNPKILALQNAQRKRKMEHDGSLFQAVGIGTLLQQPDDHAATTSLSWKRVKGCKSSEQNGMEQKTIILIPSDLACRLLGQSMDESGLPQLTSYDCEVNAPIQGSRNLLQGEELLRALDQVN

As for `O=c1c(-c2ccc(O)cc2)coc2cc(O)cc(O)c12`, the call (in assay [1]; in assay [2]; in assay [3]; with CYP3A5 (gene 1577); in assay [4]; in assay [5]) was inactive. Moreover, the result in [6], in assay [7], in assay [8], in assay [9], in assay [10] and in assay [11] was inactive. Besides, the outcome in assay [12], in [13], in [14], in assay [15], in [16] and in assay [17] was inactive.
A word on the AC50: it is the midpoint of the concentration-response curve, whichever way the signal moves. For `CC(C)(c1cc(Br)c(O)c(Br)c1)c1cc(Br)c(O)c(Br)c1`, the AC50 was 76.1 µM (active) in assay [1]; 9.73 µM (active) in assay [3]; 78 µM (active) in [7]; 88.6 µM (active) in assay [11]; 74 µM (active) in assay [12]; 89.2 µM (active) in assay [13]. Moreover, the half-maximal activity concentration (AC50) in assay [14] is 77 µM (active); in [15] it was 74.5 µM (active); in assay [16], 69.1 µM (active); in assay [17], 75.5 µM (active). Moreover, the outcome (in assay [2]; in the assay with CYP3A5 (gene 1577); in assay [4]; in assay [5]; in [18]; in assay [8]) was inactive. Moreover, the compound was classed as inactive (in assay [9]; in [10]; with HGF (gene 3082)).
As for `O=C=NCCCCCCN=C=O`, the result (in assay [1]; in assay [2]; in assay [3]; with CYP3A5 (gene 1577); in assay [4]; in assay [5]) was inactive. Also, the compound was classed as inactive in [6], in assay [7], in assay [8], in [9], in [10] and in assay [11]. The compound was classed as inactive in assay [12], in assay [13], in assay [14], in assay [15], in assay [16] and in assay [17].

Source of the values: PubChem BioAssay (EPA / NIEHS).
